Compound activity (PubChem)
Spn PMK inh – S. pneumoniae PMK inhibitors, primary screen, biochemical, mevalonate pathway, pilot trial included; 0.49% of 65,000 active; purified PMK, PK/LDH-coupled NADH absorbance 340 nm; inhibition, % at 10 µM; phosphomevalonate kinase (Streptococcus pneumoniae D39);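 active = top-ranked compounds by inhibition in the single 10 µM screen, taking a fixed number of the strongest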;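 also: 0% = full reaction with DMSO carrier and 100% = background rate without enzyme reaction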
Autofluor 339 – intrinsic fluorescence of library compounds, ex339/em460 – biochemical, MLSMR library, data from DPM-DC assay, artefact control, profiling panel. compound autofluorescence, ex339/em460 nm, NADH buffer; hits give high values; 1 = no-compound wells, NADH background. AID 709, 2007. 5.5% of 65,000 active. fluorescence fold increase at 10 µM;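 active = at 10 µM, mean starting fluorescence two-fold or more over control wells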;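 also: signal is the first read of a kinetic run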
DPM-DC inhibit – S. pneumoniae DPM-DC inhibitors, primary screen, biochemical, PK/LDH-coupled NADH fluorescence; diphosphomevalonate decarboxylase (Streptococcus pneumoniae D39); purified DPM-DC; calls only at 10 µM; 0.49% of 65,000 active;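 active = the 320 compounds with the highest percent inhibition in the single-dose primary screen, excluding strongly autofluorescent ones, cut at about 32% in these data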;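 also: kinetic rate of NADH fluorescence loss reporting ADP formed by the decarboxylase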
NADH coupling – inhibitors of PK/LDH coupling enzymes, profiling panel, artefact control, biochemical, MLSMR library. 0.02% of 65,000 active. IC50, µM (titrated, usually from 10 µM), inactives show at the highest dose inhibition. AID 774, 2007. coupled PK/LDH NADH assays, four targets;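 active = single-dose screening hits from any of four coupled enzyme assays that gave an IC50 when retested across doses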;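 also: the DPM-DC format reads NADH fluorescence rather than 340 nm absorbance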
MK inhibit – S. pneumoniae MK inhibitors, primary screen, biochemical, PK/LDH-coupled NADH absorbance. mevalonate kinase [Streptococcus pneumoniae D39]. purified MK, PK/LDH-coupled NADH absorbance 340 nm. inhibition, % at 10 µM. 0.48% of 65,000 active. AID 555, 2006;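 active = ranked among the strongest by inhibition in the single 10 µM screen, a fixed top-ranked set picked for dose follow-up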
A340 absorber – compound light absorbance at 340 nm, profiling panel, artefact control, biochemical, MLSMR library, data from PS, PMK, MK assays | compound absorbance at 340 nm, fold over control | fold change at 10 µM | 65,000 tested, under 10 active | AID 708, 2007;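 active = at 10 µM dose, initial 340 nm absorbance at least 2 fold that of control wells; inactive = change under 2 fold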;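 also: initial absorbance extrapolated from kinetic A340 decline of NADH oxidation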
The depositor's hits bear a star. In the library only some 6.5% were active in any assay of this set; here they are far more common.

What do the screens show for `COc1ccc(C2C=C(c3ccc(C)cc3)Nc3ncnn32)cc1` (centres undefined)?
Spn PMK inh: 7.0; Autofluor 339: 2.35*; NADH coupling: 5.0%; MK inhibit: 2.0; A340 absorber: 1.05

How did COc1ccc(-c2nc(N3CCOCC3)nc3nn4c(C)c(CCC(=O)O)c(C)nc4c23)cc1 do in these assays?
Spn PMK inh: 14.0; Autofluor 339: 4.99*; NADH coupling: 7.0%; MK inhibit: 0.0; A340 absorber: 1.08

Results for CCOC(=O)c1[nH]nc(C(=O)c2ccc(Br)cc2)c1O ?
Spn PMK inh: 29.0*; Autofluor 339: 1.08; DPM-DC inhibit: inactive; NADH coupling: 10.0%; MK inhibit: 1.0; A340 absorber: 1.07

How did COc1ccccc1CNc1nc2nc(C)cc(=O)n2[nH]1 do in these assays?
Spn PMK inh: 10.0; Autofluor 339: 1.15; DPM-DC inhibit: inactive; NADH coupling: 9.0%; MK inhibit: 13.0; A340 absorber: 1.02

How did COc1cccc(/C=N/n2c(C)c3c(C)nnc(C)c3c2C)c1O do in these assays?
Spn PMK inh: 5.0; Autofluor 339: 1.1; DPM-DC inhibit: inactive; NADH coupling: 4.0%; MK inhibit: 6.0; A340 absorber: 1.01

What do the screens show for `CCOC(=O)c1[nH]c(C(=O)O)c(CCN(CC)CC)c1C`?
Spn PMK inh: 19.0; Autofluor 339: 1.04; DPM-DC inhibit: inactive; NADH coupling: 10.0%; MK inhibit: 1.0; A340 absorber: 1.02

Results for COc1cccc(-c2cn3nc4c(nc3n2)CCCC4)c1 ?
Spn PMK inh: 11.0; Autofluor 339: 2.63*; DPM-DC inhibit: inactive; NADH coupling: 11.0%; MK inhibit: 6.0; A340 absorber: 1.04

Results for Cc1nc(-c2ccccc2)cc(=O)[nH]1 ?
Spn PMK inh: 10.0; Autofluor 339: 1.12; DPM-DC inhibit: inactive; NADH coupling: 5.0%; MK inhibit: 4.0; A340 absorber: 1.02

What do the screens show for `CCOC(=O)N1CCC(NC(=O)c2ccc3c(c2)N(C)CCS3)CC1`?
Spn PMK inh: 9.0; Autofluor 339: 3.4*; NADH coupling: 3.0%; MK inhibit: 0.0; A340 absorber: 1.02

Results for Cc1ccc(-n2nc3ccc(N)cc3n2)cc1 ?
Spn PMK inh: 7.0; Autofluor 339: 2.14*; NADH coupling: 7.0%; MK inhibit: 6.0; A340 absorber: 1.09

What do the screens show for `Cc1onc(-c2c(Cl)cccc2Cl)c1C(=O)Nc1ccc2c(c1)OCO2`?
Spn PMK inh: 28.0*; Autofluor 339: 1.12; DPM-DC inhibit: inactive; NADH coupling: 15.0%; MK inhibit: 9.0; A340 absorber: 1.03

Results for N#Cc1cc2c(=O)n3ccccc3nc2n(Cc2cccnc2)c1=N ?
Spn PMK inh: 0.0; Autofluor 339: 1.27; DPM-DC inhibit: inactive; NADH coupling: 0.0%; MK inhibit: 0.0; A340 absorber: 1.05

Results for CCCCCC(=O)N1CC2(CC)CN(C(=O)CCCCC)CC(CC)(C1)C2=O ?
Spn PMK inh: 1.0; Autofluor 339: 1.04; DPM-DC inhibit: inactive; NADH coupling: 1.0%; MK inhibit: 2.0; A340 absorber: 1.05

What do the screens show for `COc1ccccc1-n1c(=O)[nH]c2c(C(N)=O)nc(-c3cccnc3)nc21`?
Spn PMK inh: 8.0; Autofluor 339: 2.46*; NADH coupling: 3.0%; MK inhibit: 2.0; A340 absorber: 1.04

What do the screens show for `COCC(=O)Nc1nc2n(n1)C(c1ccccc1)CC(c1ccc(OC)cc1)N2` (centres undefined)?
Spn PMK inh: 3.0; Autofluor 339: 2.7*; DPM-DC inhibit: inactive; NADH coupling: 8.0%; MK inhibit: 8.0; A340 absorber: 1.05

How did CCOC(=O)c1[nH]nc2c1C(=O)N(Cc1ccccc1)C2=O do in these assays?
Spn PMK inh: 13.0; Autofluor 339: 1.1; DPM-DC inhibit: inactive; NADH coupling: 7.0%; MK inhibit: 5.0; A340 absorber: 1.04
